These results are taken from PubChem BioAssay.

A short description of assay [1]: optical density shifts of acrAB sulA E. coli – strain DRC41, OD650, 48 h, E. coli filamentation inducer project, primary screen (AID 1152).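 Note: E. coli MC1000 strain DRC41 lacking acrAB efflux pump and sulA.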 The settings on record: higher = more signal, called active from +8 up or from −8 down.
A short description of assay [2]: probe aLefty1 binding on compound microarray – biochemical, small-molecule microarray, 635/667 nm fluorescence, primary screen (AID 1153).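 Note: score merges spot fluorescence with signal-to-noise ratio from the scanned slide images.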 As to conditions: higher = more signal.
Assay [3] can be described thus: plasmodial surface anion channel blockers, osmotic lysis – cell-based, P. falciparum Indochina, OD700, 1 h, primary screen (AID 1154). The settings on record: P. falciparum Indochina infected RBC osmotic lysis, higher = more signal, called active from +8 up or from −8 down.
Assay [4] is described as follows: plasmodial surface anion channel blockers, osmotic lysis – cell-based, P. falciparum Indochina, OD700, 2 h, primary screen (AID 1155).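 Note: lysis reports solute entry through the parasite surface anion channel PSAC.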 As to conditions: P. falciparum Indochina infected erythrocytes, higher = more signal, called active from +8 up or from −8 down.
Assay [5] is described as follows: changes in parasitized red cell lysis, either direction – P. falciparum Indochina, OD700, 3 h, PSAC antagonist project, primary screen (AID 1156). As to conditions: P. falciparum-infected erythrocytes, osmotic lysis, higher = more signal, called active from +8 up or from −8 down.
Assay [6] in a line: plasmodial surface anion channel blockers, osmotic lysis – cell-based, P. falciparum Indochina, OD700, 18 h, primary screen (AID 1157). As to conditions: P. falciparum Indochina infected erythrocytes, osmotic lysis OD700, 18 h; higher = more signal, called active from +8 up or from −8 down.
Assay [7] can be described thus: S6 kinase pathway phospho-S6 level changes – cell-based, A549, cytoblot, luminescence, serum-stimulated, primary screen (AID 1158).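 Note: serum-stimulated A549 lung adenocarcinoma cells; signal is phosphorylated S6 detected by cytoblot immunostaining with HRP secondary.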 The settings on record: 5 h, higher = more signal.
Assay [8] deals with NADPH oxidase 2 (Homo sapiens) (UniProt P04839). The experiment in a line: compounds shifting NOX2 Amplex Red fluorescence – cell-based, HEK293-NOX2, PMA-stimulated, NOX inhibitor project, primary screen (AID 1159). Note: test concentration not given here. The settings on record: 45 min, higher = more signal, called active from +8 up or from −8 down.
Chain of NADPH oxidase 2 (Homo sapiens) (P04839 whole entry, looked up): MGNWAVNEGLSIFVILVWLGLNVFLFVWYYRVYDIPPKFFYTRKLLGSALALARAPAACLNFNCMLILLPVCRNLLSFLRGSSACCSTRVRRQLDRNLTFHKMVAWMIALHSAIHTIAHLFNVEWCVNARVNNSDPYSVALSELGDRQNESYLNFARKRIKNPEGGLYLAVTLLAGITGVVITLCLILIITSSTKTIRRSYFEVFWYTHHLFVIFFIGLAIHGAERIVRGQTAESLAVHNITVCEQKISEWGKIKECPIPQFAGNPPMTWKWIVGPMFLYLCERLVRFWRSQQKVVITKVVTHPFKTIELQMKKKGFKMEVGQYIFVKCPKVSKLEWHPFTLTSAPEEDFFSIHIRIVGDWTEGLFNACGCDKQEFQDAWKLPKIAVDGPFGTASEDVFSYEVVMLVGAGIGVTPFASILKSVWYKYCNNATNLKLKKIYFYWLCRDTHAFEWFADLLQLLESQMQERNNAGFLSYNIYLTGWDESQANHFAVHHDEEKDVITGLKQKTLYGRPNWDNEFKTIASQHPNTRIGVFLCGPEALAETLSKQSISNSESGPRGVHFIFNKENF
The target of assay [9] is NADPH oxidase 4 (Homo sapiens) (UniProt Q9NPH5). The experiment in a line: compounds shifting NOX4 Amplex Red fluorescence – cell-based, HEK293-NOX4, tetracycline-induced, NOX inhibitor project, primary screen (AID 1160). The settings on record: HEK293-NOX4, Amplex Red H2O2 fluorescence, 45 min; higher = more signal, called active from +8 up or from −8 down.
Chain of NADPH oxidase 4 (Homo sapiens) (Q9NPH5 whole entry, looked up): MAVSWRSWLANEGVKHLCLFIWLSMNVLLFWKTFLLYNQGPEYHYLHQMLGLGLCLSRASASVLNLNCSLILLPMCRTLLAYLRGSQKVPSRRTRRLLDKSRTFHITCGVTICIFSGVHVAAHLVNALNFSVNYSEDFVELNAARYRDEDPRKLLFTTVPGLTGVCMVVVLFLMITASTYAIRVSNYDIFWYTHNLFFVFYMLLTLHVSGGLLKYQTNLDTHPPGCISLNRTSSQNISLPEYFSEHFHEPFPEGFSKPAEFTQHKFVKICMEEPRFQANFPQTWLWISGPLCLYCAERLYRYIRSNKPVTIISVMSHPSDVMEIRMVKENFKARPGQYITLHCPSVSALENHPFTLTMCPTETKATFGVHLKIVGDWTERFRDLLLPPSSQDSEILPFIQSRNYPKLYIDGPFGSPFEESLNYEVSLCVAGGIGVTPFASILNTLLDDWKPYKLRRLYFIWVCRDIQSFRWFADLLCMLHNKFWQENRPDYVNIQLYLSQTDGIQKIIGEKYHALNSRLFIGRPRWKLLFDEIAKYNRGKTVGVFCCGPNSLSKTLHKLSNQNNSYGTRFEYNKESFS
Assay [10] has as its target NADPH oxidase 5 (Homo sapiens) (UniProt Q96PH1). The experiment in a line: compounds shifting NOX5 Amplex Red fluorescence – cell-based, HEK293-NOX5, NOX inhibitor project, primary screen (AID 1161). As to conditions: HEK293-NOX5, ionomycin, 45 min, higher = more signal.
The nature of assay [11]: compound effects on lung adenocarcinoma cell viability – A549, calcein-AM fluorescence, 48 h, basal, profiling panel (AID 1162). Note: test concentration not given here. As to conditions: higher = more signal.
Assay [12] in a line: compound effects on differentiated 3T3-L1 adipocyte viability – cell-based, 3T3-L1 adipocytes, calcein-AM fluorescence, 48 h, basal, profiling panel (AID 1163). Note: test concentration not given here. The settings on record: 3T3-L1 adipocytes viability, higher = more signal.
The nature of assay [13]: compound effects on hepatocellular carcinoma cell viability – HepG2, calcein-AM fluorescence, 48 h, basal, profiling panel (AID 1164). Note: test concentration not given here. As to conditions: higher = more signal.
Assay [14] in a line: compound effects on multiple myeloma cell viability – MM1S, calcein-AM fluorescence, 48 h, basal, profiling panel (AID 1165).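 Note: viability of MM1S multiple myeloma cells under basal unstimulated conditions; test concentration not given here.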 The settings on record: higher = more signal.
Assay [15] is described as follows: calcein-AM signal in unstimulated myeloma cells – cell-based, calcein-AM fluorescence, 48 h, PK04 Diversity Set, profiling panel (AID 1166).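 Note: cells grown under basal conditions without added stimulus; test concentration not given here.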 As to conditions: RPMI8226 myeloma viability, higher = more signal.
Assay [16] in a line: JC-1 mitochondrial signal, unstimulated HepG2 cells – cell-based, JC-1 fluorescence, 24 h, 100 nL compound, profiling panel (AID 1167). Note: test concentration not given here. As to conditions: HepG2 mitochondrial potential, higher = more signal.
The nature of assay [17]: JC-1 mitochondrial signal, unstimulated adipocytes – cell-based, JC-1 fluorescence, 3T3-L1 adipocytes, 24 h, 100 nL compound, profiling panel (AID 1168). Note: test concentration not given here. As to conditions: JC-1 mitochondrial fluorescence, higher = more signal, called active from +8 up or from −8 down.
A short description of assay [18]: JC-1 mitochondrial signal, unstimulated myeloma cells – cell-based, JC-1 fluorescence, RPMI8226, 24 h, 100 nL compound, profiling panel (AID 1169). Note: test concentration not given here. As to conditions: JC-1 mitochondrial potential fluorescence, higher = more signal.
Assay [19] is described as follows: JC-1 mitochondrial signal, unstimulated MM1S myeloma – cell-based, JC-1 fluorescence, 24 h, 100 nL compound, profiling panel (AID 1170). Note: test concentration not given here. The settings on record: MM1S mitochondrial potential, higher = more signal.
The nature of assay [20]: resazurin metabolic signal in A549 cells – cell-based, resazurin fluorescence, 24 h, PK04 Diversity Set, profiling panel (AID 1171). Note: test concentration not given here. As to conditions: A549 viability, higher = more signal, called active from +8 up or from −8 down. Background: Resazurin is reduced to fluorescent resorufin, in cell work by metabolically active cells.

The source made the active and inactive calls.

Chain of NADPH oxidase 5 (Homo sapiens) (Q96PH1 whole entry, looked up): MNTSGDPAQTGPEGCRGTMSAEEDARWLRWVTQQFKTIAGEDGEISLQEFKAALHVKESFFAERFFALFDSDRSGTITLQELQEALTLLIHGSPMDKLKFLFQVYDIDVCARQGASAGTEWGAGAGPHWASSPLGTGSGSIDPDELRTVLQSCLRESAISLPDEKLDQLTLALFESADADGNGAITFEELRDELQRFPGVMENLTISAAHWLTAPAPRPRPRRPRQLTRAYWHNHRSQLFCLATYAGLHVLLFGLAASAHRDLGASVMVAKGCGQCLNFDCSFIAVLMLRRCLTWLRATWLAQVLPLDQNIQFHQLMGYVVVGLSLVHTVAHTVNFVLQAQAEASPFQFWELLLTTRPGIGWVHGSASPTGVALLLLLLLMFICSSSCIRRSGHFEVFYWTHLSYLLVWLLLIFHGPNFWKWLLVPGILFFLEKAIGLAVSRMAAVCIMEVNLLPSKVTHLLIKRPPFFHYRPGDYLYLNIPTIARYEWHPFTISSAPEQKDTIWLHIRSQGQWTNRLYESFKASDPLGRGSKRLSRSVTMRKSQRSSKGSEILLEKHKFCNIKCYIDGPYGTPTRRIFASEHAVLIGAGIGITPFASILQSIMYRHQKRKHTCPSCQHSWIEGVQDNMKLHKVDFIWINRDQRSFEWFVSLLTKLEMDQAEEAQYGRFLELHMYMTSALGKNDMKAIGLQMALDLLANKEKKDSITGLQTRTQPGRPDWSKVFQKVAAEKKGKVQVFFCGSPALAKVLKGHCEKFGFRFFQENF

Take `CCCCCCc1nc(CCCc2cc3c(c(CCCCCC)n2)[Si](C(C)C)(C(C)C)O[C@H]3c2ccccc2)cc2c1[Si](C(C)C)(C(C)C)O[C@H]2c1ccccc1`: the z-score in assay [1] is -1.58 (inactive); in [3] it was 0.963 (inactive); in [4], 0.165 (inactive); in assay [5], 0.97 (inactive); in assay [6], 0.0888 (inactive); in assay [7], -0.415. Further, the z-score in assay [8] was -4.87 (inactive); in assay [9] it was 0.859 (inactive); in assay [10], -1.07; in [11], 1.4; in assay [12] it was -0.352; in assay [13], -0.17. Also, the z-score was -0.374 in assay [14]; -0.966 in assay [15]; 0.903 in [16]; 0.774 (inactive) in assay [17]; -0.308 in [18]; 0.396 in assay [19]. Also, in [20], the z-score is 1.09 (inactive). The composite z-score in assay [2] is -0.244.
In the case of `CC1(C)OCC(C(O)C2=CCCCC2=O)CO1` (stereo not given), the z-score in assay [1] is -3.47 (inactive); in assay [3] it was 0.0704 (inactive); in [4], 0.137 (inactive); in [5], 0.864 (inactive); in assay [6] it was 0.348 (inactive); in [7], 0.315. In addition, the z-score in assay [8] was 0.362 (inactive); in assay [9] it was -0.247 (inactive); in assay [10], 1.07; in [11], -0.423; in assay [12] it was 1.76; in assay [13], 0.588. For the same compound, the z-score in assay [14] is -0.402; in assay [15], -0.999; in assay [16], 1.28; in [17] it was -0.0827 (inactive); in assay [18], -0.606; in assay [19], 0.724. Besides, in assay [20], the z-score is -0.939 (inactive). In addition, the composite z-score in assay [2] is 0.138.
With `CC(C)NC(=O)[C@@H]1c2ccccc2C(=O)N(CC23CC4CC(CC(C4)C2)C3)[C@H]1c1ccc(CO)cc1`, the z-score was 1.47 (inactive) in [1]; 1.63 (inactive) in assay [3]; -0.315 (inactive) in [4]; -0.143 (inactive) in [5]; -0.853 (inactive) in assay [6]; 1.31 in [7]. Moreover, the z-score was 0.357 (inactive) in assay [8]; 0.318 (inactive) in assay [9]; -1.82 in assay [10]; 1.39 in assay [11]; 0.885 in assay [12]; 1.29 in [13]. Besides, the z-score was -0.0705 in assay [14]; 0.301 in assay [15]; 1.83 in assay [16]; -0.459 (inactive) in assay [17]; 0.433 in [18]; -0.624 in assay [19]. The z-score in assay [20] was 1.18 (inactive). In addition, the composite z-score in assay [2] came out at 0.433.
For the compound `O=C1[C@H]2[C@H]3[C@H](O)[C@H](O)CC(=NOCc4ccccc4)[C@H]3CC[C@H]2C(=O)N1C[C@@H]1CCCO1`, the z-score in [1] was 0.144 (inactive); in assay [3] it was 5.97 (inactive); in [4], 0.673 (inactive); in assay [5], -0.0092 (inactive); in assay [6], 0.479 (inactive); in assay [7] it was 0.067. Also, the z-score is 0.421 (inactive) in assay [8]; 0.511 (inactive) in assay [9]; -1.46 in assay [10]; 0.0598 in assay [11]; -0.247 in assay [12]; -0.85 in assay [13]. Moreover, the z-score in assay [14] is -0.306; in assay [15], 0.422; in assay [16] it was -0.528; in assay [17] it was -1.13 (inactive); in assay [18] it was -0.669; in assay [19], -0.153. In addition, the z-score in assay [20] is 0.469 (inactive). The same compound showed a composite z-score in [2] of 0.0455.
